Most compounds without a hit are left out; they make up all but 10% or so of the library.
PNC inhibitor – blocks assembly of the perinucleolar compartment | PC3M PTB-GFP, PNC prevalence imaging, 16 h; hits give low values | activity change (PNC), negative = inhibition, % at 10 µM | 140,000 compounds, 3.1% hits | AID 2417;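 active means readout at or below -70, meaning at least 70% loss of cells showing the perinucleolar compartment, a nuclear body marking cancer cells; inconclusive means readout between -30 and a set limit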
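PC3M cells stably expressing PTB-GFP, 750–1000 cells/well, treated 16 h at 37 °C with compound (23 nl of library stock), in duplicate. After paraformaldehyde fixation and Hoechst stain, imaged at 20x; PNC prevalence scored by image analysis.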
12-hLO inh – inhibitors of human 12-lipoxygenase (ALOX12) | 150,000 compounds, 0.12% hits | P18054 | purified 12-hLO, xylenol orange hydroperoxide absorbance | Potency, µM (doses to about 57.1 µM), hits mostly inhibitors | AID 1452; active means well fitted inhibition curve with a large enough effect; inconclusive means small, poorly fitted or top-dose-only effect; further: nearly all actives have a fitted effect of over 55% in size
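Purified human 12hLO (150 nM final) was preincubated with compounds for 15 min at room temperature in 25 mM Hepes pH 7.0, 0.01% Triton X-100, then reacted with 40 uM arachidonic acid for 30 min. Hydroperoxide was detected with ferrous iron/xylenol orange.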
LMNA splice mod – LMNA splicing modulation | HeLa LMNA splicing GFP/RFP minigene ratio, 48 h | Potency, µM (top dose mostly 46.1 µM), usual class: inhibitors | AID 1487 | 200,000 compounds, 0.01% hits; active means well fitted inhibition curve with a large enough effect in the signal ratio, with a control signal flat, not every such curve was filed as active; inconclusive means small, poorly fitted or top-dose-only effect, or effect the other way, or a change in a side signal; the % refers to the signal ratio
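S3 HeLa cells stably expressing lamin A-EGFP splicing minigene plus DsRed2, 600 cells/well, 48 h compound exposure at 37C. Laser-scanning cytometry; analysed as GFP (500-530 nm)/RFP (575-640 nm) total intensity ratio; 0.5% DMSO vehicle.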
ALDH1A1 inh – inhibitors of human aldehyde dehydrogenase 1A1; P00352; Purified ALDH1A1, NADH fluorescence, propionaldehyde substrate; Potency, µM (top dose mostly 75.3 µM), most hits filed as inhibitors; 220,000 compounds, 7.3% hits; AID 1030
HPGD block – HPGD (human) dehydrogenase inhibition; purified HPGD, NADH fluorescence kinetic, PGE2 substrate; Potency, µM, usual class: inhibitors; 150,000 compounds, 4.3% hits; AID 894
Target sequence (P15428 whole entry, looked up): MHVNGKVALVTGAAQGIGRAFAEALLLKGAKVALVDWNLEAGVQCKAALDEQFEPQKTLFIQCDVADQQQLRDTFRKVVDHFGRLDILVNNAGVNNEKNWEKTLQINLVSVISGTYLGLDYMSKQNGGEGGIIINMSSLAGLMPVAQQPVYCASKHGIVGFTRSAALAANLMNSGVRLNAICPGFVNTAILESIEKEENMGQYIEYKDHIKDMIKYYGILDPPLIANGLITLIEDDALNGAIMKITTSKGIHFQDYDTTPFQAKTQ
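20 nM HPGD preincubated 15 min at room temperature with compound in 50 mM Tris-HCl pH 8, 0.01% Tween 20. Started with 1 mM NAD+ and 30 uM prostaglandin E2; NADH fluorescence (360/450 nm) read 5 times over 30-s intervals, last minus first.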
Each line names hits and unclear results; the compound was inactive in the other large screens. Unless noted, the call rests on the fitted dose curve; in most records, active means well fitted inhibition curve with a large enough effect (not every such curve was filed as active); inconclusive means small, poorly fitted or top-dose-only effect, or another doubt; inactive means no such curve, though single readings can be large or run the other way.

COc1cccc(C(=O)N2CCN(C(=O)c3cccc(F)c3)CC2)c1	ALDH1A1 inh inconclusive
CCOC(=O)c1ccc(N=Cc2nc(-c3ccccc3)oc2OC(C)=O)cc1	ALDH1A1 inh 22µM, HPGD block 16µM
CN(C)c1ccc(CNC(=O)[C@@]2(C)C=C[C@@H](Cc3ccccc3)N2C)cc1	ALDH1A1 inh 20µM (no result: PNC inhibitor, LMNA splice mod)
CC1CCn2c(nc3cc(C(=O)NCc4ccc(OC(C)C)cc4)ccc32)C1 (stereo unspecified)	none (no result: PNC inhibitor, 12-hLO inh, ALDH1A1 inh, HPGD block)
COC(=O)N1C2CC3(C)C=C(C)OC1(C)C3c1ccccc12 (stereo unspecified)	none (no result: PNC inhibitor)
N#CCCSc1ncnc2c1oc1ccccc12	ALDH1A1 inh inconclusive
COc1cc(NC(=O)C2CCCN(S(=O)(=O)c3cn(C)cn3)C2)cc(OC)c1 (stereo unspecified)	none (no result: PNC inhibitor, 12-hLO inh, ALDH1A1 inh, HPGD block)
COC(=O)[C@@H]1C[C@@]2(O)[C@H](O)[C@H](O)[C@H](O)C[C@H]2N1Cc1ccc(N2CCOCC2)cc1	ALDH1A1 inh inconclusive (no result: PNC inhibitor, LMNA splice mod)
COc1cccc(CNC(=O)C2CCN(S(=O)(=O)c3cn(C)cn3)CC2)c1	none (no result: PNC inhibitor, 12-hLO inh, ALDH1A1 inh, HPGD block)
CN(C)c1ccc(S(=O)(=O)NCC(=O)OCC(=O)Nc2cccc(Cl)c2)cc1[N+](=O)[O-]	ALDH1A1 inh 7.94µM
O=c1cc(-c2ccc(O)cc2)oc2ccc(O)cc12	LMNA splice mod inconclusive, HPGD block 20µM (no result: PNC inhibitor)
Cc1ccc(C2=Nc3ccccc3N=C(c3ccc([N+](=O)[O-])cc3)C2)c(O)c1	none
CC(C)(C)C(=O)n1nc(-c2ccccc2)oc1=O	PNC inhibitor -109.0, HPGD block inconclusive
CCOC(=O)C1CCN(C(=S)Nc2ccc(S(N)(=O)=O)cc2)CC1	LMNA splice mod inconclusive, ALDH1A1 inh 15µM, HPGD block 28.2µM
COc1ccc(C)cc1NC(=O)CC1COc2ccccc2O1 (stereo unspecified)	none (no result: PNC inhibitor, 12-hLO inh, HPGD block)
c1ccc(-c2cnc(CSc3ncnc4sccc34)o2)cc1	LMNA splice mod inconclusive, HPGD block 3.2µM
CCC(=O)Oc1oc(-c2ccccc2)nc1C=Nc1ccccc1OC	ALDH1A1 inh inconclusive, HPGD block inconclusive
CC(C)CN1C(=O)/C(=C(/C#N)C(=O)NC2CCCCC2)c2ccccc21	LMNA splice mod inconclusive, ALDH1A1 inh 5.01µM (no result: PNC inhibitor, 12-hLO inh, HPGD block)
COc1ccccc1N1CCN(CC(=O)c2ccc3ccn(C(C)=O)c3c2)CC1	ALDH1A1 inh inconclusive
Cc1ccc(-c2nc(SCC(=O)NCC3CCCO3)c3c(=O)n(C)c(=O)n(C)c3n2)cc1 (stereo unspecified)	none (no result: PNC inhibitor, 12-hLO inh, ALDH1A1 inh, HPGD block)
CC(=O)Oc1ccc2c(c1)Oc1cc(OC(C)=O)ccc1C21OC(=O)c2ccccc21	PNC inhibitor -100.0, LMNA splice mod inconclusive, ALDH1A1 inh inconclusive
Cc1ccc2[nH]c(=O)c(CN(Cc3ccccc3)Cc3nnnn3C3CCCC3)cc2c1	PNC inhibitor -93.3, LMNA splice mod inconclusive, ALDH1A1 inh 14.1µM
Oc1csc(Cc2nc(-c3ccc(Br)cc3)cs2)n1	ALDH1A1 inh 28µM (no result: PNC inhibitor, 12-hLO inh, HPGD block)
CC(=O)Nc1cc(N2C(=O)CCC2=O)ccc1Cl	PNC inhibitor -82
CO	none (no result: PNC inhibitor)
Cc1c(N2C(=O)/C(=C\C3CC=CCC3)SC2=S)c(=O)n(-c2ccccc2)n1C (stereo unspecified)	ALDH1A1 inh 1.26µM (no result: PNC inhibitor, 12-hLO inh, HPGD block)
CN(c1ncnc2c1c(-c1ccccc1)cn2-c1cccc(Cl)c1)C1CCCCC1	none (no result: PNC inhibitor, 12-hLO inh, ALDH1A1 inh, HPGD block)
CC(C)Cn1nnnc1S(=O)(=O)CC#N	none (no result: PNC inhibitor, 12-hLO inh, LMNA splice mod)
CCC1(C)Cc2c(C#N)c(N)sc(=S)c2CO1 (stereo unspecified)	ALDH1A1 inh 10µM, HPGD block 28.2µM
COc1ccc(C2NC(=S)N(c3ccccc3)C(C)=C2C(=O)Nc2ccccc2)cc1 (stereo unspecified)	12-hLO inh inconclusive, ALDH1A1 inh 2µM
Cc1ccc(C(=O)Oc2oc(-c3ccco3)nc2C=Nc2ccccc2)cc1	ALDH1A1 inh inconclusive, HPGD block 7.1µM
O=[N+]([O-])c1ccc(Nc2nc3ccccc3s2)cc1	ALDH1A1 inh 1.4µM (no result: PNC inhibitor, LMNA splice mod)
CCC(C)N1C(=O)CN(C2CCCCCC2)C(=O)C1c1ccccc1F (stereo unspecified)	ALDH1A1 inh 16µM (no result: PNC inhibitor, 12-hLO inh, HPGD block)
CC(=O)c1sc(NC(=O)C(C)(C)C)nc1C	none
